Source: PubChem
Sampled rows, rich in hits. Any-hit rate of the full collection: about 12%.
L3MBTL1 inh: qHTS Assay for the Inhibitors of L3MBTL1; Potency, µM (titrated, usually from 57.1 µM), usual class: inhibitors; AlphaScreen L3MBTL1–H3K9me1 peptide binding; Lethal(3)malignant brain tumor-like protein 1 (Homo sapiens), Q9Y468; 0.66% of 230,000 active; also: nearly all actives have a fitted effect of over 60% in size
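L3MBTL1 50 nM + b-AHA-H3(1-15)K9me1 75 nM, 30 min RT; compound added, 30 min RT; streptavidin donor/Ni-chelate acceptor beads 10 ug/mL each final, 30 min RT dark; AlphaScreen read.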
JMJD2A Tudor: qHTS Assay for Inhibitors of JMJD2A-Tudor Domain; Lysine-specific demethylase 4A (Homo sapiens), O75164; AlphaScreen JMJD2A-Tudor / H3K4me3 peptide binding; Potency, µM (series often up to 114 µM), most hits filed as inhibitors; 4.4% of 390,000 active; AID 504339, 2011; also: nearly all actives have a fitted effect of over 50% in size
Target sequence (O75164 whole entry, looked up, the tested form may be a part): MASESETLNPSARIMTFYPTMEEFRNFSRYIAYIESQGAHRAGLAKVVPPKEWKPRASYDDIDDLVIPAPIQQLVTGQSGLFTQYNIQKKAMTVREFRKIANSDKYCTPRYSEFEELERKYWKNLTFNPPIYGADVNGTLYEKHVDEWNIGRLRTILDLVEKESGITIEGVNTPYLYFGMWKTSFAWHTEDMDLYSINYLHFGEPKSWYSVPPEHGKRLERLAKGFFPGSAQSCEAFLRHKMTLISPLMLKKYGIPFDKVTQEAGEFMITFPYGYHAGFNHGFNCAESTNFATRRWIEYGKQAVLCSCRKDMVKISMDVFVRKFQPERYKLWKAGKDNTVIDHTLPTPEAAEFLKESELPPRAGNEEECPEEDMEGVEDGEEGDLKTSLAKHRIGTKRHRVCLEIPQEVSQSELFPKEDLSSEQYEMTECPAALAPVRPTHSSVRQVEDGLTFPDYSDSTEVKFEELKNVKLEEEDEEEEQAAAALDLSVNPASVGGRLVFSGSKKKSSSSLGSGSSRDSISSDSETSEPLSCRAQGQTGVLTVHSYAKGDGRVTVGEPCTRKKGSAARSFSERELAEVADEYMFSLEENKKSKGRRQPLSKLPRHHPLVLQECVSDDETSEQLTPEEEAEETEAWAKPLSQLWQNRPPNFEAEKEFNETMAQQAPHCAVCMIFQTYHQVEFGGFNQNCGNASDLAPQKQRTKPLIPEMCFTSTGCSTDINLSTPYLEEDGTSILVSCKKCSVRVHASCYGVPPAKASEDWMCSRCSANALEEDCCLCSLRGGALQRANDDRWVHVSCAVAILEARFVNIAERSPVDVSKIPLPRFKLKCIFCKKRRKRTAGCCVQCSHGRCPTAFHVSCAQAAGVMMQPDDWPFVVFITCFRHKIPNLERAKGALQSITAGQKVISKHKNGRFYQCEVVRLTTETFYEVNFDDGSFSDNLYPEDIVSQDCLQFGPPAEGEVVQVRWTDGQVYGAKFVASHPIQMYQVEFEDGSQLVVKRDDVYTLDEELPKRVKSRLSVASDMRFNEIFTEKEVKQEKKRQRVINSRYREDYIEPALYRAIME
HP1b chromo inh: HTS for Inhibitors of HP1-beta Chromodomain Interactions with Methylated Histone Tails. AlphaScreen HP1-beta / biotin-H3K9me3 peptide binding. 0.56% of 390,000 active. Potency, µM (doses to about 114 µM), usual class: inhibitors. Chromobox protein homolog 1 (Homo sapiens), P83916; also: nearly all actives have a fitted effect of over 70% in size
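AlphaScreen: HP1-beta (50 nM) preformed 30 min with biotin-H3(1-18)K9me3 peptide (50 nM) in PBS pH 7.4, 0.01% Tween-20. Compound added for 30 min at RT, then streptavidin donor/nickel chelate acceptor beads (10 ug/mL) for 30 min.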
BAZ2B block: qHTS Assay for Inhibitors of BAZ2B. Bromodomain adjacent to zinc finger domain protein 2B (Homo sapiens), Q9UIF8. 4.4% of 360,000 active. AlphaScreen BAZ2B-H3K14Ac peptide displacement. AID 504333, 2011. Potency, µM (series often up to 114 µM), usual class: inhibitors; also: nearly all actives have a fitted effect of over 60% in size
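Inhibition is scored as reduced AlphaScreen emission. The BAZ2B/b-H3(5-23)K14Ac complex (50 nM each) in PBS pH 7.4, 0.01% Tween-20 meets compound (up to 110 uM) for 30 min at RT before bead addition.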
Sfp inh: qHTS Assay for Inhibitors of Bacillus subtilis Sfp phosphopantetheinyl transferase (PPTase) | 4'-phosphopantetheinyl transferase ffp (Bacillus subtilis), Q9F4F7 | Biochemical Sfp PPTase activity, qHTS | Potency, µM, usual class: inhibitors | 3.5% of 310,000 active | AID 1490, 2009;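 also: the enzyme is Sfp with the accession as filed and its product quenches rhodamine fluorescence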
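Fluorescence-quenching assay: 15 nM Sfp-PPTase preincubated 15 min at room temperature with compound, then 5 uM rhodamine-CoA and 12.5 uM BHQ-2-labelled YbbR peptide added. Fluorescence (ex 525/em 598 nm) read at start and after 30 min; difference gives rate.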
G9a block: qHTS Assay for Inhibitors of Histone Lysine Methyltransferase G9a. Histone-lysine N-methyltransferase EHMT2 (Homo sapiens), Q96KQ7. G9a H3K9 monomethylation, AlphaScreen, 2 h. Potency, µM (series often up to 102 µM), most hits filed as inhibitors. 8.8% of 350,000 active; also: nearly all actives have a fitted effect of over 75% in size
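G9a (20 nM) was preincubated 15 min with compound, then reacted 2 h at room temperature with 500 nM biotin-H3K9 peptide and 20 µM SAM. Monomethyl-H3K9 detected by AlphaScreen using anti-H3K9me1 antibody.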
Large screens that a line does not name were inactive; ! = a repeat was not active. Calls follow the shape of the dose curve; as a rule, active = well fitted curve in the direction sought with a large enough effect; inconclusive = small, poorly fitted or top-dose-only effect, or another doubt; inactive = no such curve, though single readings can be large; an effect the other way counts as inactive or inconclusive.

CC(C)N=C1NN=C(c2ccc(F)cc2)CS1	Sfp inh 56µM, G9a block inconclusive (no result: L3MBTL1 inh)
CCC(C)(C)C1CCc2c(sc(N)c2C(N)=O)C1 (configuration not stated)	JMJD2A Tudor inconclusive, BAZ2B block inconclusive, G9a block inconclusive
S=C1NC(c2ccccc2)N2C(=S)NC(c3ccccc3)N12 (configuration not stated)	JMJD2A Tudor 13µM, HP1b chromo inh 32µM, BAZ2B block 79µM, Sfp inh 56µM, G9a block inconclusive (no result: L3MBTL1 inh)
COCCNC(=S)Nc1ccc2nc(N3CCOCC3)cc(C)c2c1	none (no result: L3MBTL1 inh)
COCCN=C1NN=C(c2ccc(NC(C)=O)cc2)CS1	Sfp inh 40µM, G9a block inconclusive
CCOCc1cc(CN2CCN(c3cccc(C(F)(F)F)c3)CC2)c(O)c2ncccc12	JMJD2A Tudor 56µM, BAZ2B block 28µM (no result: L3MBTL1 inh, Sfp inh)
CC(C)OC(=O)c1c(NC(=O)Cn2cnc([N+](=O)[O-])n2)sc2c1CCCC2	G9a block 16µM
Cc1cc2c(s1)c1cnn(Cc3ccc(C(C)(C)C)cc3)c(=O)c1n2C	none (no result: L3MBTL1 inh, HP1b chromo inh, BAZ2B block, Sfp inh, G9a block)
C=CCC(C)(O)c1ccc(OC)cc1 (configuration not stated)	none (no result: L3MBTL1 inh, JMJD2A Tudor, HP1b chromo inh, BAZ2B block, G9a block)
Cc1ccc(N2CC(NC(=O)c3ccco3)CC2=O)cc1 (configuration not stated)	JMJD2A Tudor inconclusive (no result: L3MBTL1 inh, Sfp inh)
Cc1ccc(NC2=C(N3CCCCC3)C(=O)c3ccccc3C2=O)cc1	JMJD2A Tudor 14µM, HP1b chromo inh inconclusive, G9a block 5.6µM
Cc1cc(C)nc(NN2C(=O)C=CC2=O)n1	JMJD2A Tudor inconclusive, HP1b chromo inh inconclusive, Sfp inh 14.1µM, G9a block 2.82µM (no result: L3MBTL1 inh)
Oc1c(C(c2ccc(F)cc2)N2CCCC2)sc2nc(-c3ccco3)nn12 (configuration not stated)	G9a block 12.6µM (no result: L3MBTL1 inh, Sfp inh)
CCOc1ccc(NC(=O)C2CC(=O)N(c3ccc(C(C)C)cc3)C2)cc1 (configuration not stated)	none (no result: L3MBTL1 inh, Sfp inh)
COc1ncc2nc(C)c(=O)n(C3CC3)c2n1	none (no result: L3MBTL1 inh, JMJD2A Tudor, HP1b chromo inh, BAZ2B block)
O=C(NCCc1ccccc1Cl)c1ccc2c(=O)n(-c3ccccc3)c(=O)[nH]c2c1	none (no result: L3MBTL1 inh, Sfp inh)
CCCCCCCC(=O)O[C@H](CC(=O)O)C[N+](C)(C)C	none (no result: L3MBTL1 inh, JMJD2A Tudor, HP1b chromo inh, BAZ2B block, G9a block)
COc1ccc(CCNC(=O)CCC(=O)Nc2ccc3nc(N4CCN(C)CC4)cc(C)c3c2)cc1OC	JMJD2A Tudor 79µM (no result: L3MBTL1 inh)
CCN(CC)CCN(C(=O)c1ccc2ccccc2c1)c1nc2ccc(OC)cc2s1	JMJD2A Tudor inconclusive, BAZ2B block inconclusive, G9a block 79µM (no result: L3MBTL1 inh)
COC(=O)c1nn2c(C(F)(F)F)cc(-c3ccc(Br)o3)nc2c1Br	G9a block 45µM
CCN/N=C(\Cc1nc2ccccc2[nH]1)c1ccccc1	none
CCOC(=O)C1=C(C)NC2=C(C(=O)c3ccccc32)C1c1cccc2ccccc12 (configuration not stated)	JMJD2A Tudor 20µM, HP1b chromo inh inconclusive, BAZ2B block 35µM (no result: L3MBTL1 inh)
Cc1ccsc1CN(C)Cc1nc(C2CC2)no1	none
COc1ccc(CN2CCN(C(=O)c3cccs3)CC2)cc1Br	JMJD2A Tudor 35µM, HP1b chromo inh inconclusive, BAZ2B block 50µM, Sfp inh inconclusive, G9a block 35µM
c1ccc(OCc2nnc3sc(C4COc5ccccc5O4)nn23)cc1 (configuration not stated)	JMJD2A Tudor 50.1µM, HP1b chromo inh 15.8µM, BAZ2B block 50.1µM, Sfp inh 25.1µM, G9a block 7.94µM (no result: L3MBTL1 inh)
CCN(Cc1ccccc1)C(=O)CCS(=O)(=O)c1ccc2c(c1)NC(=O)CO2	none (no result: L3MBTL1 inh)
O=S(=O)(NCc1ccc(F)cc1)c1ccc2[nH]c3c(c2c1)CCCC3	JMJD2A Tudor inconclusive, BAZ2B block inconclusive, G9a block 8.9µM (no result: L3MBTL1 inh, Sfp inh)
COc1ccc(C(=O)N(Cc2cccs2)Cc2cccs2)c(O)c1	none (no result: L3MBTL1 inh, HP1b chromo inh, BAZ2B block, Sfp inh, G9a block)
CCCCCOc1ccc(NC(=O)C(=O)NCCCn2ccnc2)cc1	none (no result: L3MBTL1 inh)
Cc1c(Nc2cc(Cl)c3nonc3c2[N+](=O)[O-])c(=O)n(-c2ccccc2)n1C	Sfp inh inconclusive, G9a block 7.08µM (no result: L3MBTL1 inh)
CCOC(=O)CCCCC(=O)c1[nH]c(=O)[nH]c1CSCCO	JMJD2A Tudor 79µM, BAZ2B block 13µM, G9a block inconclusive (no result: L3MBTL1 inh)
O=C1C(=O)N(c2nccs2)C(c2ccccc2F)/C1=C(\O)c1ccc2c(c1)OCCO2 (configuration not stated)	JMJD2A Tudor inconclusive, BAZ2B block 50.1µM (no result: L3MBTL1 inh)
O=C(NCc1cccnc1)C1CC(c2ccccc2Cl)=NO1 (configuration not stated)	none
CCOC(=O)C1/C(=N\O)CC(C)(O)C(C(=O)OCC)C1c1ccc(N(C)C)cc1 (configuration not stated)	BAZ2B block 79.4µM, Sfp inh 50.1µM, G9a block 17.8µM (no result: L3MBTL1 inh)
O=C(O)CCC(=O)N1CCCC1C(=O)O (configuration not stated)	none (no result: L3MBTL1 inh, JMJD2A Tudor, HP1b chromo inh, BAZ2B block, Sfp inh)
C#CCOCCOCCOCCNc1nc(N2CCN(C(=O)[C@H]([C@@H](C)CC)n3cc([C@@H](N)CC(C)C)nn3)CC2)nc(N2CCN(C(=O)[C@H](Cc3ccc(O)cc3)n3cc([C@@H](N)CC(C)C)nn3)CC2)n1	JMJD2A Tudor inconclusive, BAZ2B block 50µM, G9a block inconclusive
O=C(c1ccc([N+](=O)[O-])cc1)N1CCN(C(=O)c2cccs2)CC1	none
Cc1cccc(-n2ncc3c(=O)[nH]c(SCC(=O)N4CC(=O)Nc5ccccc54)nc32)c1	none (no result: Sfp inh)
O=C(CSc1nc2scc(-c3ccco3)c2c(=O)n1-c1ccccc1)N1CCOCC1	Sfp inh inconclusive
COc1cc(C2C(C(=O)Nc3ccccc3)=C(C)Nc3nnnn32)cc(OC)c1OC (configuration not stated)	none (no result: L3MBTL1 inh, Sfp inh)
COc1cc2cccc(OC)c(=O)c2c(OC)c1OC	Sfp inh inconclusive, G9a block 50.1µM
COc1ccc(C2=C(N3CCN(c4cccc(C)c4C)CC3)c3ccccc3C2=O)cc1	JMJD2A Tudor 5µM, HP1b chromo inh inconclusive, BAZ2B block 2.2µM, G9a block 3.2µM (no result: L3MBTL1 inh, Sfp inh)
Cc1cccc(NNC(=S)Nc2c(C)cccc2C)c1	JMJD2A Tudor 14µM, BAZ2B block 14µM, G9a block 45µM (no result: L3MBTL1 inh)
Cc1ccc(CNCc2ccc3c(c2)n(C)c(=O)n3C)cc1	none (no result: L3MBTL1 inh, Sfp inh)
